Source: the supplement of paper PMC11732987, “Enantioselective OTUD7B fragment discovery through chemoproteomics screening and high-throughput optimisation” (Communications Chemistry, 2025)

Legend:
Assay in all cases: log2 ratio of Biotin-Ahx-Ub-VS probe labelling (fragment/DMSO); higher = less target engagement (more negative = stronger competition), active = hit call of the paper (q ≤ 0.05, log2 ratio ≤ -1)
Details in all cases: compound concentration: 200 uM; treatment time: 3 h
[1] = target: T1, ALG13 (UniProt Q9NP73)
T1 sequence (whole entry): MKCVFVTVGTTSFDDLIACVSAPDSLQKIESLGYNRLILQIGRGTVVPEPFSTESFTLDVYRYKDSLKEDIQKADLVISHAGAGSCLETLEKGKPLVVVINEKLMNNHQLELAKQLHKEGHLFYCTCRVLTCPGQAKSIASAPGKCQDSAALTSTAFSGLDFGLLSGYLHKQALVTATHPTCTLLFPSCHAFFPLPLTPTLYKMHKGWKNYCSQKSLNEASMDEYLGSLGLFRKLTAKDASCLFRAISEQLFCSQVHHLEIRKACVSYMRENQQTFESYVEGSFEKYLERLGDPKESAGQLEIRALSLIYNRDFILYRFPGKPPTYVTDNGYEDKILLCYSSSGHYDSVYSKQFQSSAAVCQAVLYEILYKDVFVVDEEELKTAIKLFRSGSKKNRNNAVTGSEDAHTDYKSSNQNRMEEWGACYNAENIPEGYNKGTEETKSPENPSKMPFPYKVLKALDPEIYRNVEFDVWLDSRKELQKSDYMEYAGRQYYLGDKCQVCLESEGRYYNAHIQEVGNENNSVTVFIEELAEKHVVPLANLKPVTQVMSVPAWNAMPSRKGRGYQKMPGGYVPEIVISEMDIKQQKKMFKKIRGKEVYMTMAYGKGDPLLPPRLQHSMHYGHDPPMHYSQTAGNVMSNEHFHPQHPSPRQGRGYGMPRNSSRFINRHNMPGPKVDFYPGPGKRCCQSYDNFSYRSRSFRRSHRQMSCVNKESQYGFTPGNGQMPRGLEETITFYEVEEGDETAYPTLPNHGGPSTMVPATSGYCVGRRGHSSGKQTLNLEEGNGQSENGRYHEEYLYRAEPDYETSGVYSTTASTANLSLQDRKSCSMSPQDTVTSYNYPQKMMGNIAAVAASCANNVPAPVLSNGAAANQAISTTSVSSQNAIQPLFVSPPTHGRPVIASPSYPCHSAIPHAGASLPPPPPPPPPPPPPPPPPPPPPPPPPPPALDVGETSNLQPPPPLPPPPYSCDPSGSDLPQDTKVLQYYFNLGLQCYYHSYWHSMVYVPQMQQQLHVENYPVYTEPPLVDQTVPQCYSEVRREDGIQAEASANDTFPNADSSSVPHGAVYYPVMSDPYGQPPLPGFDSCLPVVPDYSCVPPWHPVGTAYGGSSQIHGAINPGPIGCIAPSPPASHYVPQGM
Procedure, shortened: (§1)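 Using Biotin-Ahx-Ub-VS at 0.5 µM final for 1 h, DUBs were labelled in HEK293T lysate (495 µg per sample) that had first been treated in triplicate with fragment at 200 µM or vehicle for 3 h. NeutrAvidin enrichment, LysC and trypsin digestion and diaPASEF LC-MS/MS followed. Spectronaut label-free quantities were global-median-normalised. Values are average log2 fragment/vehicle ratios by unpaired t-test, using proteins with ≥2 unique peptides.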

[2] = target: ATXN3 (UniProt P54252)
Procedure, shortened: as §1

[3] = target: T2, BAP1 (UniProt Q92560)
T2 sequence (whole entry): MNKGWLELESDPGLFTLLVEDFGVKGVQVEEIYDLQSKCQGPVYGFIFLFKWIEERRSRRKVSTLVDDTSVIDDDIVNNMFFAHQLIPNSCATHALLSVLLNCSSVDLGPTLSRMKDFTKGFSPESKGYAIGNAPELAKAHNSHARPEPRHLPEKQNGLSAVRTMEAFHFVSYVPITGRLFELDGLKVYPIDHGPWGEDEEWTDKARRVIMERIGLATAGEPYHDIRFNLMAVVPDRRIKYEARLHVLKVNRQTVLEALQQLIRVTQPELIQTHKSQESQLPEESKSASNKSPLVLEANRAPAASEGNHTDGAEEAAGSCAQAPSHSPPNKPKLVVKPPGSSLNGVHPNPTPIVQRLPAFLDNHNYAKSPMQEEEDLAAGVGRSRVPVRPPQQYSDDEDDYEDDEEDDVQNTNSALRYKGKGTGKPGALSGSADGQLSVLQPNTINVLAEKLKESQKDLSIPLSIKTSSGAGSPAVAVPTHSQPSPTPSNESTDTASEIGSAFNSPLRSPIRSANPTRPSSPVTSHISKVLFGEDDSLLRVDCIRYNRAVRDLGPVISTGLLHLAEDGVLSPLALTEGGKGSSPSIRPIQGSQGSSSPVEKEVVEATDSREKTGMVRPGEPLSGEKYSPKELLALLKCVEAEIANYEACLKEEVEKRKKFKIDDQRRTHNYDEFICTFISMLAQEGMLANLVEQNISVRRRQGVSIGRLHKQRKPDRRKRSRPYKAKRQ
Procedure, shortened: as §1

[4] = target: EIF3F (UniProt O00303)
Procedure, shortened: as §1

[5] = target: EIF3H (UniProt O15372)
Procedure, shortened: as §1

[6] = target: T3, FAM105A (UniProt Q9NUU6)
T3 sequence (whole entry): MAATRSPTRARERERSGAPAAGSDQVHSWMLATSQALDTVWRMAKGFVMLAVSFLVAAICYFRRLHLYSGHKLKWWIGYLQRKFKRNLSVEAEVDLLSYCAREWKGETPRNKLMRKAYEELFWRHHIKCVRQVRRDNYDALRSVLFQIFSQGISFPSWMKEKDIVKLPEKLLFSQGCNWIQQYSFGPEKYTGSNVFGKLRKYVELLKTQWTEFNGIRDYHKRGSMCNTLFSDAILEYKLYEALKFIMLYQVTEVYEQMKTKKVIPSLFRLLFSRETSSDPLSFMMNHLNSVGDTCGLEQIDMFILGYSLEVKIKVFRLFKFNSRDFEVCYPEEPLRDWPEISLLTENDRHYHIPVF
Procedure, shortened: as §1

[7] = target: OTUB1 (UniProt Q96FW1)
Procedure, shortened: as §1

[8] = target: T4, OTUD4 (UniProt Q01804)
T4 sequence (whole entry): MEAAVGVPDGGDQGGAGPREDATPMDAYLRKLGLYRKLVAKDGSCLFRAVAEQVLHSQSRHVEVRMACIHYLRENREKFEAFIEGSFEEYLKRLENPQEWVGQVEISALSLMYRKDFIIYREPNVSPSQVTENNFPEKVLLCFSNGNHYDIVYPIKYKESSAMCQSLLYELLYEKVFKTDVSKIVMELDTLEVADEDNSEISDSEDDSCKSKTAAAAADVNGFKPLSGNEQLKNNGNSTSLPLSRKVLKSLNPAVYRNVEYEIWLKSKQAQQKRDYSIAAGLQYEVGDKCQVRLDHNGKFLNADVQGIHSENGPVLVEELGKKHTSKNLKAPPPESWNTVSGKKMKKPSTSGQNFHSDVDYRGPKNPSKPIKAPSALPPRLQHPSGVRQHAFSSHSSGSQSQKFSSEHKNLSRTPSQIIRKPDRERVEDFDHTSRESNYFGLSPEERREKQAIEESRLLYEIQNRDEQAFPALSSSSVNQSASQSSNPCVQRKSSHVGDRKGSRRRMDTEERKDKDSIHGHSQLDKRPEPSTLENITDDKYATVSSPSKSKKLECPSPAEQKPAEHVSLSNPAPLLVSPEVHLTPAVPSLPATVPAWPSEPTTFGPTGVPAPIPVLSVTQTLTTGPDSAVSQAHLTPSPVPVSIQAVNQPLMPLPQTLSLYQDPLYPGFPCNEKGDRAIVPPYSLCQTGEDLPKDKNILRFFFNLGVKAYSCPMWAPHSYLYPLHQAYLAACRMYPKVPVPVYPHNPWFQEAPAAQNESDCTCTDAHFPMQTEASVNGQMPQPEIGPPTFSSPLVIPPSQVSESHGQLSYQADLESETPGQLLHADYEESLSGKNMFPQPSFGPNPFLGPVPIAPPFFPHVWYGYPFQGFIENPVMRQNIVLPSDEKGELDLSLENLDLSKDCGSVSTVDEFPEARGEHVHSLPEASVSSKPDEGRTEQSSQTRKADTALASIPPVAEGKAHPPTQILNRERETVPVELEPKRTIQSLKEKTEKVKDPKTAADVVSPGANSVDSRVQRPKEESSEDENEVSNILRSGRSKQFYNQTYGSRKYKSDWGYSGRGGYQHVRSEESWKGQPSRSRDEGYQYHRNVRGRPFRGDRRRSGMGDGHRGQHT
Procedure, shortened: as §1

[9] = target: T5, OTUD5 (UniProt Q96G74)
T5 sequence (whole entry): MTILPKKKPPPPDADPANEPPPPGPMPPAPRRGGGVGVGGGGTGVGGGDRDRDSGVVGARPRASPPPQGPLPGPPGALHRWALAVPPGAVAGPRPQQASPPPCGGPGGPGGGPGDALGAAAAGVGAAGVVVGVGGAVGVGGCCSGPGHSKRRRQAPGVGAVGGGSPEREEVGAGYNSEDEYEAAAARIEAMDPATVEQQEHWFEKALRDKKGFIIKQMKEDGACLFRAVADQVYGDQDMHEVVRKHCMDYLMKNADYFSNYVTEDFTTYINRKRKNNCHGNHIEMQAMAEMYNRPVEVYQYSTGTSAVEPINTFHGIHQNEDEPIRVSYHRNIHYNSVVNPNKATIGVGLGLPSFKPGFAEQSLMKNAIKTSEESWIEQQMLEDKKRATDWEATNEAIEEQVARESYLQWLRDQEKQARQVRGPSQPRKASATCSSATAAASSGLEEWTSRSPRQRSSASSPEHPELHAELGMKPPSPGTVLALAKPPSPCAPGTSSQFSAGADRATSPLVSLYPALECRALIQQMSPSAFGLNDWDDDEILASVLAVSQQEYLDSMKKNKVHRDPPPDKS
Procedure, shortened: as §1

Measured: log2 ratio of Biotin-Ahx-Ub-VS probe labelling

Sequence of OTUB1 (Q96FW1 whole entry): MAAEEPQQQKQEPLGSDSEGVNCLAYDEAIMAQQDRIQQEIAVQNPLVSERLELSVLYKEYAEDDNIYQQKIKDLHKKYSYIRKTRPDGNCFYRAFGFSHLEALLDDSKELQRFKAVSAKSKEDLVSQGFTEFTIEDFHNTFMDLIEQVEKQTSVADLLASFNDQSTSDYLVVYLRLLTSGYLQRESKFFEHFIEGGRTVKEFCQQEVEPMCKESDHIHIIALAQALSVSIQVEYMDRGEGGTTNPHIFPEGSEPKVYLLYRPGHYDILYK
Sequence of EIF3H (O15372 whole entry): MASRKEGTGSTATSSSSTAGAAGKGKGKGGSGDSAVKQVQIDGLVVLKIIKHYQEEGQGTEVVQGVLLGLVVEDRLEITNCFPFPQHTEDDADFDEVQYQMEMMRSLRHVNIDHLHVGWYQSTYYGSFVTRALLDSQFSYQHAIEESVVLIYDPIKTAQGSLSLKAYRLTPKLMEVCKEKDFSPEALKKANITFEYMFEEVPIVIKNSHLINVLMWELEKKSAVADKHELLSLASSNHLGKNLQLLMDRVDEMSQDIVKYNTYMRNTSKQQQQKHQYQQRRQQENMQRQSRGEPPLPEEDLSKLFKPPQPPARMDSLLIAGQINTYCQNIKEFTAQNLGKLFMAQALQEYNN
Sequence of EIF3F (O00303 whole entry): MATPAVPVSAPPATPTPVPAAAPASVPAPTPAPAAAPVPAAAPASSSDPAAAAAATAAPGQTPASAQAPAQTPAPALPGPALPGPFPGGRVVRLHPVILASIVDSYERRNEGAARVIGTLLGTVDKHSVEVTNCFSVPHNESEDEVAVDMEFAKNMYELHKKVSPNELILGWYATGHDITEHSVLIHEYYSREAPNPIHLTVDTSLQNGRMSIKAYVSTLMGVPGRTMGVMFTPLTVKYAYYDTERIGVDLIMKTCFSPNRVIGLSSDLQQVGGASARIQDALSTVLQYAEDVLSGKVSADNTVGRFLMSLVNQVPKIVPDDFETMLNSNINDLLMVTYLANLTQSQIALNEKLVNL
Sequence of ATXN3 (P54252 whole entry): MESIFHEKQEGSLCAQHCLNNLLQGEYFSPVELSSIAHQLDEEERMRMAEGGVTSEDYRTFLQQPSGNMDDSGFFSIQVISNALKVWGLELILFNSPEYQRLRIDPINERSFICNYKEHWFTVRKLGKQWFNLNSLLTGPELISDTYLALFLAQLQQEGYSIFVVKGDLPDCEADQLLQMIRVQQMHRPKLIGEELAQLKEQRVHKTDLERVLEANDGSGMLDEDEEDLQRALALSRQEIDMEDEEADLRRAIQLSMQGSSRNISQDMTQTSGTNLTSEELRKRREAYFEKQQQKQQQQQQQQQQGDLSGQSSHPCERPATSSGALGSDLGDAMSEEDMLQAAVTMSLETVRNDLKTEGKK

O=C(CCl)NC1CCS(=O)(=O)c2ccccc21 (centres undefined)
active: [3] -2.77 | [8] -1.76
inactive: [1] -0.299 | [2] -0.496 | [4] -0.00472 | [5] -0.0327 | [6] -0.0548 | [7] 0.0659 | [9] -0.271
